# According to PubChem BioAssay (NCI):
# This is part of a sample that, as a whole, favours compounds with a hit. Of some 79,000 tested, about 15% had one in any assay. Unmarked numbers belong to inactive results. Active and inactive are the calls of the source. No stated cut-off is given here; in the data, active means growth inhibition above about 70%; inactive means the rest.
# How the values were obtained:
# [1] = NCI Yeast Anticancer Drug Screen. Data for the rad50 strain (AID 155);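 further: 0% = growth of vehicle-only cultures of the same strain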; settings: S. cerevisiae rad50 strain growth inhibition, hits give high values
# In short: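 Vehicle-treated cultures provide the reference for the growth inhibition reported for compound-exposed, repair-deficient yeast.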
# [2] = NCI Yeast Anticancer Drug Screen. Data for the mec2-1 strain (AID 157); settings: S. cerevisiae mec2-1 strain, hits give high values
# In short: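 Compounds were applied to mec2-1 yeast cells. Their growth was then compared with that of vehicle-treated cultures to give growth inhibition.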
# [3] = NCI Yeast Anticancer Drug Screen. Data for the sgs1 mgt1 strain (AID 161);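 further: 0% = growth of cultures given vehicle only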; settings: S. cerevisiae sgs1 mgt1 strain, hits give high values
# In short: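 Percent growth inhibition was derived by comparing compound-exposed mutant yeast with vehicle-exposed cultures. The strain carries alterations in DNA damage repair.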
# [4] = NCI Yeast Anticancer Drug Screen. Data for the cln2 rad14 strain (AID 165);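 further: 0% = growth equal to vehicle treated cultures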; settings: S. cerevisiae cln2 rad14 strain, hits give high values
# In short: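 Strain: cln2 rad14 yeast, altered in cell cycle control and DNA damage repair. Read-out: growth inhibition vs vehicle.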
# [5] = NCI Yeast Anticancer Drug Screen. Data for the bub3 strain (AID 167); settings: S. cerevisiae bub3 mutant strain, hits give high values
# In short: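 Mutant yeast screening strain plus compound; vehicle-treated cultures serve as the 0% inhibition reference.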
# [6] = NCI Yeast Anticancer Drug Screen. Data for the mlh1 rad18 strain (AID 175); settings: S. cerevisiae mlh1 rad18 strain growth inhibition, hits give high values
# In short: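 A repair-deficient yeast strain is exposed to test compound, and growth is scored relative to vehicle-treated controls.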
# [7] = at 5.0 µM (retest, dose inferred, filed as 0.5)
# [8] = at 50.0 µM (retest, dose inferred, filed as 5.0)
Compound,"growth inhibition [1, 7]","growth inhibition [1, 8]",growth inhibition ([1]; at 50.0 µM),"growth inhibition [2, 7]","growth inhibition [2, 8]",growth inhibition ([2]; at 50.0 µM),"growth inhibition [3, 7]","growth inhibition [3, 8]",growth inhibition ([3]; at 50.0 µM),"growth inhibition [4, 7]","growth inhibition [4, 8]",growth inhibition ([4]; at 50.0 µM),"growth inhibition [5, 7]","growth inhibition [5, 8]",growth inhibition ([5]; at 50.0 µM),"growth inhibition [6, 7]","growth inhibition [6, 8]",growth inhibition ([6]; at 50.0 µM)
CC(=O)NC1=C(Oc2ccccc2)C(=O)c2ccccc2C1=O,94% (active),99% (active),99.2% (active),98% (active),100% (active),97.8% (active),88% (active),100% (active),99.1% (active),89% (active),100% (active),70% (active),98% (active),100% (active),94.5% (active),96% (active),99% (active),99.1% (active)
Nc1ccccc1SCc1csc(-c2ccc(Cl)cc2)n1,-4%,98% (active),97.9% (active),-3%,98% (active),97.3% (active),2%,98% (active),98.5% (active),-10%,97% (active),97.2% (active),2%,98% (active),97.1% (active),2%,98% (active),97.6% (active)
O=c1ccccc(Br)c1O,12%,97% (active),98.7% (active),10%,93% (active),97.8% (active),6%,97% (active),99.6% (active),19%,87% (active),93.1% (active),8%,98% (active),97.6% (active),9%,97% (active),98.9% (active)
NNC(=S)NN/C=C(\C=Nc1ccccc1)[N+](=O)[O-],19%,80% (active),69.8%,-29%,70% (active),68%,7%,62%,65.5%,-17%,57%,57.5%,-6%,64%,75.1% (active),-20%,86% (active),68.8%
COc1cccc(C2c3cc4c(cc3OC(NNS(=O)(=O)c3ccc(C)cc3)C2C)OCO4)c1O (configuration not stated),-7%,94% (active),75.4% (active),-10%,81% (active),85.6% (active),-4%,95% (active),92.2% (active),9%,88% (active),87.2% (active),-20%,92% (active),54%,6%,94% (active),85.5% (active)
O=C(Oc1cccc2cccnc12)c1ccccc1,4%,97% (active),96.4% (active),-22%,98% (active),97% (active),-4%,97% (active),93.6% (active),2%,85% (active),91.2% (active),28%,99% (active),98% (active),7%,98% (active),95.2% (active)
CSC(SC)=C(C#N)C(=O)Nc1ccc(C)cc1,25%,47%,40.5%,10%,53%,77.3% (active),37%,55%,73.4% (active),36%,37%,29.3%,50%,53%,89.7% (active),8%,8%,83.8% (active)
CCOC(=S)SCc1nc2ccccc2[nH]1,9%,51%,87% (active),3%,96% (active),80.7% (active),7%,15%,82.6% (active),10%,83% (active),69%,5%,86% (active),76.8% (active),3%,93% (active),89.2% (active)
O=[N+]([O-])c1ccc(C2=CSc3ccccc3N2)cc1,-17%,6%,49.7%,-30%,-5%,59.4%,-11%,-7%,58%,11%,25%,22.9%,-16%,19%,73.4% (active),-43%,31%,58.2%
Cc1cc(N2C(=O)CSC2=S)ccc1Cl,-3%,1%,61.1%,-4%,-2%,21.9%,-2%,8%,79.2% (active),-2%,-17%,12.8%,-6%,-1%,7.95%,-6%,0%,51.2%
Brc1ccc(C2SCc3nc4ccccc4n32)cc1 (configuration not stated),2%,89% (active),74.5% (active),7%,51%,24.8%,12%,57%,96.1% (active),-10%,37%,56.6%,-2%,88% (active),92.3% (active),-2%,54%,78.7% (active)
O=C(O)/C(Cl)=C(\Cl)C(=O)Nc1cccc(C(F)(F)F)c1,65%,99% (active),99.5% (active),56%,100% (active),99.7% (active),68%,100% (active),99.7% (active),43%,99% (active),99.3% (active),88% (active),99% (active),99.6% (active),49%,99% (active),99.5% (active)
CCOc1ccc(-c2nc3ccc(-c4nc5ccc(N6CCN(C)CC6)cc5[nH]4)cc3[nH]2)cc1,28%,98% (active),88.7% (active),23%,99% (active),92.9% (active),42%,99% (active),90.2% (active),31%,52%,91.5% (active),41%,98% (active),89.1% (active),57%,98% (active),89% (active)
S=c1nc(N2CCCCC2)ss1,41%,94% (active),95.2% (active),1%,75% (active),66%,18%,93% (active),97.2% (active),17%,70% (active),57.9%,17%,97% (active),46.5%,24%,94% (active),97.2% (active)
COC(=O)C12CCC(=O)C(C)=C1CCC(OC)(OC)C2 (configuration not stated),-5%,4%,95.2% (active),-10%,6%,16.9%,7%,17%,66.5%,-2%,-7%,-1%,-2%,-3%,61.8%,10%,11%,82.3% (active)
CCCN1C(=O)c2ccccc2C1=O,9%,2%,20.4%,1%,-3%,-6.65%,-3%,4%,14.1%,10%,2%,36.6%,10%,17%,-0.55%,4%,0%,9.5%
Cc1cc2nc(CC(=O)c3ccncc3)c(CC(=O)c3ccncc3)nc2cc1C,6%,75% (active),78% (active),9%,60%,53.9%,10%,59%,65.5%,25%,84% (active),75.2% (active),31%,89% (active),61.1%,12%,59%,66.5%
CC(=O)OCC(=O)[C@@]1(O)CC[C@H]2[C@@H]3CCC4=CC(=O)C=C[C@]4(C)[C@@]3(F)[C@@H](O)C[C@@]21C,-27%,41%,0.4%,1%,16%,-2.8%,-4%,59%,17.4%,-6%,5%,66.2%,-2%,51%,17.6%,-3%,71% (active),15.6%
COC(=O)c1ccccc1N=NN(C)CC1OC2OC(C)(C)OC2C1OC (configuration not stated),10%,69%,71.2% (active),17%,27%,43.2%,1%,36%,74.1% (active),-3%,20%,-0.8%,0%,44%,32.6%,4%,61%,88% (active)
